These results are taken from PubChem BioAssay (NCI).

Where “and” joins values, the source holds several entries; their conditions need not be identical. Equal values may be shown once. About 83,000 compounds went through this panel and 20% of them were active in at least one assay; those are over-represented in the sample as a whole.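 Each cell line was grown in a 96-well plate and treated with one concentration of compound for 48 hours. Values below 10 were considered active.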 Calls of active or inactive are those of the source.

This experiment relates to MDA-MB-468 breast. As to the kind of experiment: NCI-60 one-dose screen, 48 h (100 = growth as untreated, 0 = no growth, -100 = all killed). To be noted: 10 µM unless noted.
In the case of `O=C(N/N=C/c1cccs1)c1[nH]c2ccc(Br)cc2c1-c1ccccc1`, the growth was -8.42% (active). With `CC(=O)Nc1ccc(NC(C)=O)c2c1C(=O)c1ccccc1C2=O` the figure was 107% (inactive).

Turning to `COc1cc(-c2ncn(/C=C\c3nnco3)n2)cc(C(F)(F)F)c1`, the growth is -28.9% (active).

Take `O=C(O)C[C@H](O)C[C@H](O)/C=C/c1c(C2CC2)nc2ccccc2c1-c1ccc(F)cc1`: the growth was 75.1% (inactive). With `O=C(CSc1nc2sc3c(c2c(=O)n1-c1ccc(Cl)cc1)CCCC3)Nc1nc(-c2cccc(Br)c2)cs1` the figure was 65.1% (inactive). On to `CC(=O)OCC(=O)[C@@]1(O)[C@H](C)C[C@H]2[C@@H]3C=C(C)C4=Cc5c(cnn5-c5ccc(F)cc5)C[C@]4(C)[C@H]3[C@@H](O)C[C@@]21C`, for which the growth was -22.6% (active). Take `CC1CN(c2oc(-c3ccccc3)nc2C#N)CC(C)O1` (stereo not given): the growth was 109% (inactive). On to `CC(=O)OCC(OC(C)=O)C(OC(C)=O)C(OC(C)=O)C(OC(C)=O)C(/C=N/Nc1ccccc1)=N/Nc1ccccc1` (stereo not given), for which the growth was 46.4% (inactive). To `Cc1cc(C)c(-c2c(O)c(Br)c(-c3c(C)cc(C)c(Br)c3C)c(O)c2Br)c(C)c1Br` belongs 48.9% (inactive); to `COc1ccc(-c2oc3cc(O)c(OC)c(O)c3c(=O)c2OC)cc1O`, -26.6% (active). With `CCOC(=O)C1OC2(CCCC2)OC1C(=O)OCC` (stereo not given) the figure was 100% (inactive); with `COC(=O)c1ccc2c(c1)[n+](=O)c(C(C)=O)c(C(F)(F)F)n2[O-]`, -83.7% (active). Turning to `CN1CCN(Cc2ccc(NC(=O)c3cncc(C#Cc4nc(N)nc5[nH]ncc45)c3)cc2C(F)(F)F)CC1`, the growth is 35.1% (inactive).

Regarding `C/C(=N\NC(=O)Cn1c(-c2ccc(S(C)(=O)=O)cc2)nc2cc(Cl)ccc21)c1ccc(Cl)cc1`, the growth is 68.7% (inactive). For the compound `O=C1NN(c2ccccc2)C(c2ccc3c(c2)OCO3)N2CCC[C@@H]12` (stereo not given in full), the growth is 121% (inactive). `COC(=O)CCC(=O)c1ccccc1`: the growth is 115% (inactive). Turning to `C#Cc1cccc(NC(=O)Nc2cccc(N=C=S)c2)c1`, the growth was 106% [8.25 µM] (inactive).

On to `c1ccc(CCn2cccc2)nc1`, for which the growth was 114% (inactive).

Turning to `C=COCCCCCCCCCCCCCCCCCC`, the growth was 103% (inactive). To `COc1ccc(-c2cc(=O)oc3c4c(ccc23)OCN(Cc2ccc(F)cc2)C4)cc1` belongs 16.1% (inactive); to `COc1cccc(-c2nn(C)c3sc(C(=O)NCCN4CCN(c5ccccc5F)CC4)cc23)c1`, 45.9% (inactive); to `Cc1ccc(-c2nc(C#N)c(S(=O)(=O)n3nc(C)cc3N)o2)cc1`, 57.7% (inactive). With `Nc1ccc(C2=NN(c3ccccc3)C(c3ccc(Cl)cc3)C2)cc1` (stereo not given) the figure was 62.6% (inactive). In the case of `Fc1ccc(-c2cc3nc(C(Cl)Cl)nc(-c4ccco4)n3n2)cc1`, the growth was -43.6% (active).

Regarding `Cc1nn(-c2ccccc2)c(N2CCCCC2)c1/C=N/NC(=O)Cn1c(=O)sc2ccccc21`, the growth was 85.5% (inactive).

For `COc1ccc(/C=C/C(=O)c2cccc(NS(C)(=O)=O)c2)cc1`, the growth is 47% (inactive). To `COC(=O)C1=Nc2ccc(F)cc2/C1=C\c1sc(Nc2ccc(O)cc2)nc1O` belongs 56.1% (inactive); to `COc1cc2oc(-c3cccc(C(=O)Nc4ccc(C)cc4)c3)cc(=O)c2c(OC)c1OC`, 54.5% (inactive). To `CC1(O)OC(COc2ccc(Cl)cc2)COC1O` (stereo not given) belongs 105% (inactive); to `COc1ccc(C2NC3=C(CCCC3)C(C#N)(C#N)C2(C#N)C#N)cc1` (stereo not given), 58% (inactive). `Cc1ccc(NC(=O)/C=N/O)cc1C`: the growth is 62.4% (inactive).

Take `NS(=O)(=O)c1ccc(N=Nc2ccc(-c3nn4cc(-c5ccccc5)nc4s3)cc2)cc1`: the growth was 100% (inactive). With `CS(=O)(=O)N(c1cc(-c2ccc3ncnc(Nc4cccc(Cl)c4)c3c2)cnc1Cl)S(C)(=O)=O`, the growth is -42.1% (active). Turning to `CCCCCSc1ccc2nc(NC(=O)OCC)sc2c1`, the growth is -10.5% (active). Turning to `NC(=O)NNC(=O)c1ccccc1`, the growth is 110% (inactive).

For `Cc1cn(-c2nc3c(c(NCc4ccccc4)n2)COCC3)c2cccc(C(N)=O)c12`, the growth is 114% [0.5 µM] (inactive). With `CCOc1ccccc1CN1CCc2nc3cc(C(C)(C)C)[nH]n3c(=O)c2C1` the figure was 105% (inactive); with `Nc1ncnc2c1N=C(c1ccc(F)cc1)CC(c1cccc(Nc3ccnc4cc(Cl)ccc34)c1)N2` (stereo not given), 74.1% (inactive). To `O=c1[nH]c(=O)n(C2OC(CO)C(O)C2O)cc1I` (stereo not given) belongs 102% (inactive) and 123% (inactive). With `Cc1ccc(NCCNCC(C)(C)O)c2c(=O)c3ccc(Cl)cc3sc12` the figure was -28.9% (active).
